This is a sample that favours compounds with a hit; in the whole collection about 6% have one here.
D1 agonist: agonists of human D1 dopamine receptor. HEK293 T-REx D1 cells, calcium flux, agonist mode. activation, % at 2 µM. hit rate 1% among 360,000. AID 504660; in the data active = activation above about 30%; also: 0% is about no effect
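Inducible HEK293 T-REx D1 cells, force-coupled to calcium signalling, were plated at 4000 cells/well with tetracycline and held overnight at 30 C. After no-wash calcium dye loading, compound-evoked calcium rise over 180 s flagged agonists.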
D1 PAM: human D1 dopamine receptor positive modulation | P21728 | HEK293 TREx D1 cells, calcium flux, dopamine EC20 potentiation | potentiation, % at 10 µM | hit rate 0.036% among 360,000 | AID 504651; in the data active = potentiation above about 30%; also: 0% is about no effect
DRD3 antagonist: D3 dopamine receptor (human) antagonism | P35462 | D3R cells, DiscoveRx beta-arrestin luminescence, antagonist mode; hits give low values | max response, negative = inhibition, % | hit rate 2.5% among 360,000; in the data active = max response below about -50%; inconclusive = no clear call, values can overlap the other calls; also: % is scaled to controls: 0 for no effect and ±100 for the full control effect
Target sequence (P35462 whole entry, looked up): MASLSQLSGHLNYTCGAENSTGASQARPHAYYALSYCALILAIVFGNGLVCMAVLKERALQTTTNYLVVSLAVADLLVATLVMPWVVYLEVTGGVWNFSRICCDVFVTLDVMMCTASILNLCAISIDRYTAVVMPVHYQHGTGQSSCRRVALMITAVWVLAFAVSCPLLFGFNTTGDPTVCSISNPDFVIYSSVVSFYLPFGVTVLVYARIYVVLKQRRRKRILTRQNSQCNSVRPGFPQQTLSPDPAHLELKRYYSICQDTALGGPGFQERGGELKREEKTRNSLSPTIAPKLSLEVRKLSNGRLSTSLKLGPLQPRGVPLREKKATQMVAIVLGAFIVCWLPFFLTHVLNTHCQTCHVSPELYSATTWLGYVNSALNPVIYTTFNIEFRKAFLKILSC
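Cells plated overnight at 1500 cells/well, then exposed to library compounds with dopamine controls for 90 minutes at 37 degrees C. DiscoveRx reagent added for 30–60 minutes at room temperature; luminescence read, quantitative HTS format.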
D3 ag: D3 dopamine receptor (human) agonism; P35462; D3R DiscoveRx beta-arrestin cells, luminescence, 90 min; max activation, %; hit rate 0.58% among 410,000; AID 652048; in the data active = max activation above about 30%; also: 0% is about no effect
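Agonist mode: compounds and dopamine controls were applied to plated cells for 90 min at 37 degrees C after an overnight attachment at 1500 cells/well. Luminescent read-out followed 30 - 60 minutes at room temperature with DiscoveRx detection reagent.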
D1 antag: human D1 dopamine receptor antagonism | HEK293 TREx D1 cells, calcium flux, dopamine EC80; hits give low values | AID 504652 | hit rate 3.2% among 360,000 | P21728 | activity change, negative = inhibition, % at 10 µM; in the data active = activity change below about -30%; also: % is scaled to controls: 0 for no effect and ±100 for the full control effect
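Allosteric or orthosteric antagonism assessed as attenuation of the calcium response to EC80 dopamine, added 180 s after compound, in induced HEK293 Trex D1 cells loaded with no-wash calcium dye.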
Numbers without * were called inactive; ? = inconclusive; · = not tested or not shown.

SMILES	D1 agonist	D1 PAM	DRD3 antagonist	D3 ag	D1 antag
COc1ccc(CC(=O)N2CCN=C2SC)cc1	3	·	28	6	-79*
COc1ccc(OC)c(S(=O)(=O)NC(N)=NCCc2ccccc2)c1	3	-3	4	2	-7
Cc1cccc(S(=O)(=O)c2cn(Cc3ccc(F)cc3)c3cc(N4CCOCC4)c(F)cc3c2=O)c1	7	-6	·	-10	0
COCCN(Cc1ccccc1)C(=O)c1ccc2c(=O)n3c(nc2c1)CCC3	1	-7	11	4	-24
COc1ccc2oc(-c3ccc(NC(=O)c4ccc(N5CCOCC5)c([N+](=O)[O-])c4)cc3)nc2c1	0	-5	82	54*	-8
CC(C)N(CCCNC(=O)c1nn(C)c2c1CS(=O)(=O)c1ccccc1-2)Cc1ccccc1	2	1	?	-29	-11
COc1ccc(C(CNC(=O)c2cc3ccccc3o2)N2CCCCC2)cc1 (stereo not drawn)	3	-3	-74*	-18	-22
CCOc1ccccc1OCC(=O)Nc1cc(S(=O)(=O)N2CCCCC2)ccc1N1CCN(CC)CC1	3	-8	?	-12	-36*
O=C(NCC1CC1)C1(C(F)(F)F)CC(CCCO)CCCO1 (stereo not drawn)	·	·	0	1	·
CC1(Cc2cccc(C#N)c2)C(=O)Nc2c(Cl)cccc21 (stereo not drawn)	·	·	-12	48*	·
Cc1ccc(CNC(=O)C2CCN(S(=O)(=O)N3CCOCC3)CC2)cc1	2	-8	7	40*	10
C(=N\c1nc2ccccc2[nH]1)/c1cccs1	3	3	-57*	-2	-6
O=c1[nH]ncc2c3ccccc3n(Cc3ccccc3F)c12	·	·	-60*	-9	·
O=C(Nc1cc([N+](=O)[O-])ccc1O)c1ccc2c(c1)C(=O)N(Cc1ccco1)C2=O	0	-5	-8	-5	3
O=C(Nc1cccc(NC(=O)c2ccc(Cl)cc2)n1)c1ccc(Cl)cc1	6	-4	13	1	-33*
Cc1ccc(S(=O)(=O)/N=C2\C=C(NS(=O)(=O)c3ccccc3)C(=O)c3ccccc32)cc1	·	·	-28	-6	·
COc1cccc(-c2nc(S(=O)(=O)c3ccc(C)cc3)c(N3CCCCC3)o2)c1	5	-2	·	-2	-10
Cc1ccccc1C(=O)NC(=S)Nc1ccc(S(=O)(=O)N2CCOCC2)cc1	6	-4	-54*	-13	-3
Clc1ccc(CSc2nc3ncccc3[nH]2)cc1	2	-2	·	-2	-8
CCN(CC)c1ccc2ccc(=O)oc2c1	1	-1	6	3	-6
S=C(N/N=C/c1ccccc1Cl)Nc1ccccc1	0	-4	-64*	-34	16
C=CCOc1cccc(C(=O)Nc2ncn[nH]2)c1	2	-1	-3	1	7
Cc1ccc(OCCn2c(Br)nc3c2c(=O)n(C)c(=O)n3C)cc1	13	-6	15	35*	-33*
O=C(NNC(=O)c1ccc2c(=O)n3c(nc2c1)CCC3)c1cccc(Cl)c1	-3	-7	-5	-9	-32*
CC1CN(C(=O)COC(=O)c2cncc(Br)c2)CC(C)O1 (stereo not drawn)	·	·	-54*	1	·
SMILES	D1 agonist	D1 PAM	DRD3 antagonist	D3 ag	D1 antag
COc1ccc(NC(=O)NCc2cccn2Cc2ccc(F)cc2)cc1OC	7	-2	·	7	-15
COc1ccc(C[C@H]2CN3C(=NC[C@H]3C)N2CCNC(=O)c2ccc(C)c(Br)c2)cc1	2	-6	-57*	-47	17
COc1cc2oc(=O)ccc2cc1-c1c(OC)ccc2ccc(=O)oc12	·	·	16	2	·
O=C(CSc1nc(-c2ccc(F)cc2)cc(C(F)(F)F)n1)NCc1cccs1	6	-7	14	-6	5
COc1cc(CNc2ncc(-c3ccc(Br)cc3)n2C)cc(OC)c1O	2	-9	14	-3	-42*
O=C(Nc1ccc(Br)cc1)c1cc([N+](=O)[O-])cc([N+](=O)[O-])c1	19	-3	0	1	-37*
Cc1ccc(NC(=S)N2CCC(N(C)CC3CCCO3)CC2)cc1 (stereo not drawn)	-1	-4	-1	-9	-40*
COc1ccc(CC2(CO)CCN(Cc3ccc(OC(F)(F)F)cc3)CC2)cc1	12	-5	-20	-19	6
COC(=O)c1ccc(CN2CCCC(C(=O)c3ccccc3OC)C2)cc1 (stereo not drawn)	8	-3	-51*	-25	1
Cn1c(=O)oc2cc(S(=O)(=O)NCc3ccc(Cl)cc3)ccc21	4	-5	-10	1	-37*
O=C(C[n+]1cccc(CNC(=O)c2ccc(OC(F)F)cc2)c1)Nc1ccc(SC(F)F)cc1	0	-9	6	-9	-10
CC(Sc1nc(=O)cc(N)n1CCc1ccccc1)C(=O)Nc1ccc(Cl)cc1 (stereo not drawn)	16	-2	·	1	-33*
CCn1cc(C(=O)NCc2ccc3c(c2)OCO3)c(=O)c2cc(F)c(N3CCN(C)CC3)cc21	25	-10	-70*	-26	26
CCC(=O)Oc1ccc(C2Nc3ccccc3-c3nnc(SC)nc3O2)cc1 (stereo not drawn)	1	-1	·	-20	-2
CCCCn1c(N)c(N(Cc2ccccc2OC)C(=O)CCSC)c(=O)[nH]c1=O	2	-5	10	3	2
Cc1cc(Cl)ccc1OCC(=O)NCCOC(=O)Nc1sc(=S)n(C)c1C	0	-12	-9	-7	-11
CC(C)c1ccc(NC(=O)C2CCCN2S(=O)(=O)c2ccccc2F)cc1 (stereo not drawn)	5	-10	10	-2	-34*
CCN1CCC[C@H]1CNC(=O)c1c(OC)ccc(Br)c1OC	-1	-1	-55*	-79	34
O=[S+]([O-])(c1ccc(-c2ccccc2)cc1)N1CCN([S+](=O)([O-])c2ccc3c(c2)OCCO3)CC1	1	-2	·	·	4
Cc1ccc(S(=O)(=O)c2nc(S(C)(=O)=O)sc2N2CCC3(CC2)OCCO3)cc1	0	3	3	8	-8
O=C(CN1CCN(c2ncccn2)CC1)N1CCc2ccccc21	5	-4	-82*	-21	-1
CC(C)C[C@@H](CN)NC(=O)c1nc[nH]c1C(=O)N[C@@H](CC(C)C)C(=O)CNC[C@H](C)NC(=O)c1nc[nH]c1C(=O)N[C@@H](CC(=O)O)C(=O)O	·	·	2	46*	·
CN(C)c1cccc(C(=O)NNC(=O)/C=C/c2cccs2)c1	1	0	-14	-1	-9
CC(C)(C)C1C/C(=C/c2ccccn2)C(=O)/C(=C/c2ccccn2)C1 (stereo not drawn)	0	-3	-53*	-9	2
Cc1c(C(=O)NCc2ccccc2F)oc2ccccc12	1	-8	-18	-7	-20
CCCCc1c(-c2cccc(Br)c2)ncn1CCc1ccccc1OC	·	·	76	2	·
CCOc1cccc(NC(=O)C2CC(=O)N(C)C(=Nc3cccc(OC)c3)S2)c1 (stereo not drawn)	18	1	·	6	-19
COC(=O)c1c(SC)nc2ccccc2c1OCc1ccc(Br)cc1	14	2	·	11	5
CC1=C(C(=O)N2CCCCCC2)CC(CC(=O)NC2CCCC2)C(=O)N1Cc1ccc(F)cc1 (stereo not drawn)	·	·	0	-5	·

Screens (PubChem)
